The source of these data is PubChem BioAssay (Tox21).

Assay [1] is described as follows: qHTS assay to identify small molecule antagonists of the glucocorticoid receptor (GR) signaling pathway - cell viability counter screen (AID 720693). Further: nearly all actives have a fitted effect of over 55% in size. Background: In qHTS, concentration-response curves come from the screen itself.
A short description of assay [2]: qHTS assay for identifying genotoxic compounds that show differential cytotoxicity against isogenic chicken DT40 cell lines with known DNA damage response pathways - wild type cell line (AID 743012). Further: nearly all actives have a fitted effect of over 60% in size. In short, it runs like this:
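Quantitative HTS on parental DT40 cells: 40 h compound treatment at 37 C/5% CO2, with viability then determined by CellTiter-Glo luminescence. Values serve as the DNA repair-proficient reference for differential cytotoxicity.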

Assay [3] in a line: qHTS assay for identifying genotoxic compounds that show differential cytotoxicity against isogenic chicken DT40 cell lines with known DNA damage response pathways - Rad54/Ku70 mutant cell line (AID 743015). Further: nearly all actives have a fitted effect of over 60% in size.
Assay [4] deals with Androgen receptor (Homo sapiens) (UniProt P10275). The assay can be described thus: qHTS assay to identify small molecule antagonists of the androgen receptor (AR) signaling pathway (AID 743035; active means well fitted inhibition curve with a large enough effect in the signal ratio in the repeat runs, not every such curve was filed as active; the % refers to the signal ratio). In a few lines:
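Cell line: GeneBLAzer AR-UAS-bla GripTite (HEK293). Stimulus: R1881 added after compound. Exposure: 16 h, 37C, 5% CO2. Readout: LiveBLAzer B/G FRET fluorescence after 2 h at room temperature.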

Assay [5] has the same target. The assay can be described thus: qHTS assay to identify small molecule agonists of the androgen receptor (AR) signaling pathway (AID 743036; active means well fitted activation curve with a large enough effect in the signal ratio in the repeat runs, with a control signal flat, not every such curve was filed as active; the % refers to the signal ratio). In a few lines:
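Fluorescence from a beta-lactamase FRET substrate served as read-out in AR-UAS-bla GripTite HEK293 cells. Cells were treated with DMSO-dissolved compounds for 16 h at 37C, then with LiveBLAzer B/G substrate for 2 h at room temperature.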

Assay [6] has the same target. The assay can be described thus: qHTS assay to identify small molecule agonists of the androgen receptor (AR) signaling pathway using the MDA cell line (AID 743040; further: nearly all actives have a fitted effect of over 20% in size). In a few lines:
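MDA-kb2 breast carcinoma cells carrying MMTV-luciferase (responsive to AR and GR), plated 5 h then treated 16 h with compounds at 37C, 0% CO2. Read-out was ONE-Glo luminescence after 30 min at room temperature.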

Assay [7] is described as follows: qHTS assay to identify small molecule antagonists of the androgen receptor (AR) signaling pathway using the MDA cell line - cell viability counter screen (AID 743041; further: nearly all actives have a fitted effect of over 45% in size). In a few lines:
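MDA-kb2 AR-luc cells (MMTV-luciferase, AR/GR responsive) treated with compounds plus R1881 agonist for 16 h at 37C. CellTiter-Fluor added at 15.5 h; fluorescence read after 30 min in the same wells.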

In assay [8] the target is Androgen receptor (Homo sapiens) (UniProt P10275). The assay can be described thus: qHTS assay to identify small molecule antagonists of the androgen receptor (AR) signaling pathway using the MDA cell line (AID 743042; further: nearly all actives have a fitted effect of over 55% in size). In a few lines: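 MDA-kb2 breast carcinoma cells carrying MMTV-luciferase (AR/GR responsive) were co-treated with compounds and the agonist R1881 for 16 h at 37C. Inhibition read as ONE-Glo luminescence; CellTiter-Fluor fluorescence measured in parallel for cytotoxicity.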
Chain of Androgen receptor (Homo sapiens) (P10275 whole entry, looked up): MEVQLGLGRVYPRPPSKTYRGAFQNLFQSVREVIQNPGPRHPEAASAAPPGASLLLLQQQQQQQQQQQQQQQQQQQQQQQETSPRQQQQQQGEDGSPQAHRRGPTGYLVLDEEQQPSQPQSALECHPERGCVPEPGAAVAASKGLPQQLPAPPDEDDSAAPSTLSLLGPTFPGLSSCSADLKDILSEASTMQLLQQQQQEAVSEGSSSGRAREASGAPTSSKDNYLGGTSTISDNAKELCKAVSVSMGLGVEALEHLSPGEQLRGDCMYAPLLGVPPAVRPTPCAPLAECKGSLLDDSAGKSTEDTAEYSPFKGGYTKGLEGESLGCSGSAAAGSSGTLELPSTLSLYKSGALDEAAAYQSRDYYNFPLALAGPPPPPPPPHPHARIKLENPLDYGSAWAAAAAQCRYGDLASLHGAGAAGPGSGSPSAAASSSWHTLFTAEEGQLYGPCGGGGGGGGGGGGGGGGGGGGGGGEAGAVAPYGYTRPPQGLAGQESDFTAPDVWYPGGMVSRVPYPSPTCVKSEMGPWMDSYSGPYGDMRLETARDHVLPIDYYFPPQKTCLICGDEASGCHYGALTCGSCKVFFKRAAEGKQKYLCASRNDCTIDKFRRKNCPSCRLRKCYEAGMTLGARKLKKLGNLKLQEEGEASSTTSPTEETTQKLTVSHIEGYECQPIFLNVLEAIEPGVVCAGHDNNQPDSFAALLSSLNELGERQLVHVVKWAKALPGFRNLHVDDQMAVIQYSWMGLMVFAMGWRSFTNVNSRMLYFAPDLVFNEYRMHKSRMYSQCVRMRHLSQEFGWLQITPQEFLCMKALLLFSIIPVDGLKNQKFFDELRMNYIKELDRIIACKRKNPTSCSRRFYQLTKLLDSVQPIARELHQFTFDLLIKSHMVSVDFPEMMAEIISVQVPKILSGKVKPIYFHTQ

A short description of assay [9]: qHTS assay to identify small molecule antagonists of the thyroid receptor (TR) signaling pathway - cell viability counter screen (AID 743064). Further: nearly all actives have a fitted effect of over 50% in size. In a few lines:
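Fluorescence from CellTiter-Fluor, added after 23.5 h exposure at 37 °C, reported viability of GH3.TRE-Luc cells co-treated with compound and 1 nM T3. Measured in the same wells as the luciferase TR readout.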

Assay [10] in a line: qHTS assay to identify small molecule antagonists of the thyroid receptor (TR) signaling pathway (AID 743065). Further: series mostly up to about 70 µM; nearly all actives have a fitted effect of over 55% in size. In a few lines: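 GH3.TRE-Luc rat pituitary cells (two TREs driving luciferase) were dosed with compound, then stimulated with 1 nM T3 (final) for 23.5 h at 37 C. ONE-Glo luminescence was the read-out, with CellTiter-Fluor fluorescence as the cytotoxicity counter-screen.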

Assay [11] concerns thyroid hormone receptor (rat, GH3 cells). The assay can be described thus: qHTS assay to identify small molecule agonists of the thyroid receptor (TR) signaling pathway (AID 743066; calls by dose curve; further: potency means the concentration at half of the fitted maximal effect).
Assay [12] addresses Estrogen receptor (Homo sapiens) (UniProt P03372). The assay can be described thus: qHTS assay to identify small molecule antagonists of the estrogen receptor alpha (ER-alpha) signaling pathway (AID 743069; active means well fitted curve in the direction sought with a large enough effect in the signal ratio in the repeat runs, not every such curve was filed as active; the % refers to the signal ratio). In short, it runs like this: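 HEK293 ER-alpha-UAS-bla GripTite cells, held overnight in 2% charcoal-stripped FBS, 5,000 cells/well, preincubated 4 h, then compound plus 17beta-estradiol for 18 h at 37C. Beta-lactamase read by LiveBLAzer B/G FRET substrate, 2 h at room temperature.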

Assay [13] in a line: qHTS assay to identify small molecule antagonists of the estrogen receptor alpha (ER-alpha) signaling pathway - cell viability counter screen (AID 743074; calls by dose curve;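 further: HEK293 cells carrying ER-alpha-UAS-bla reporter stimulated with 17beta-estradiol; nearly all actives have a fitted effect of over 45% in size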).
Assay [14] has as its target Estrogen receptor (Homo sapiens) (UniProt P03372). The assay can be described thus: qHTS assay to identify small molecule agonists of the estrogen receptor alpha (ER-alpha) signaling pathway (AID 743075; calls by dose curve).
The target is the same in assay [15]. The assay can be described thus: qHTS assay to identify small molecule agonists of the estrogen receptor alpha (ER-alpha) signaling pathway using the BG1 cell line (AID 743079). Further: nearly all actives have a fitted effect of over 20% in size. Further: potency means the concentration at half of the fitted maximal effect.
A short description of assay [16]: qHTS assay to identify small molecule antagonists of the estrogen receptor alpha (ER-alpha) signaling pathway using the BG1 cell line (AID 743080; calls by dose curve;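 further: BG1 cells stimulated with 17beta-estradiol alongside compound; series mostly up to about 70 µM; nearly all actives have a fitted effect of over 25% in size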). In a few lines: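 Readout is ONE-Glo luminescence, taken 30 min at room temperature after reagent addition, preceded by a CellTiter-Fluor viability read; BG1-Luc-4E2 cells had received compound and 17beta-estradiol for 21.5 h at 37 C.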

A short description of assay [17]: qHTS assay to identify small molecule antagonists of the estrogen receptor alpha (ER-alpha) signaling pathway using the BG1 cell line - cell viability counter screen (AID 743081).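 Further: compound given together with 17beta-estradiol as the ER stimulus; series mostly up to about 70 µM; nearly all actives have a fitted effect of over 45% in size.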
A further assay addresses Aromatase (Homo sapiens) (UniProt P11511). The assay can be described thus: qHTS assay to identify aromatase inhibitors (AID 743083). Further: series mostly up to about 70 µM; nearly all actives have a fitted effect of over 55% in size.
A short description of assay [18]: qHTS assay to identify small molecule antagonists of the androgen receptor (AR) signaling pathway - cell viability counter screen (AID 743033; further: nearly all actives have a fitted effect of over 45% in size).
Assay [19] in a line: qHTS assay for identifying genotoxic compounds that show differential cytotoxicity against isogenic chicken DT40 cell lines with known DNA damage response pathways - Rev3 mutant cell line (AID 743014). Further: nearly all actives have a fitted effect of over 55% in size.

Records with an inconclusive call do not appear. Calls of active or inactive are those of the source. Unless noted, the call rests on the fitted dose curve; in most records, active means well fitted curve in the direction sought with a large enough effect in the repeat runs; inconclusive means weak or mixed curves; inactive means no such curve, though single readings can be large; an effect the other way counts as inactive or inconclusive.

Chain of Aromatase (Homo sapiens) (P11511 whole entry, looked up): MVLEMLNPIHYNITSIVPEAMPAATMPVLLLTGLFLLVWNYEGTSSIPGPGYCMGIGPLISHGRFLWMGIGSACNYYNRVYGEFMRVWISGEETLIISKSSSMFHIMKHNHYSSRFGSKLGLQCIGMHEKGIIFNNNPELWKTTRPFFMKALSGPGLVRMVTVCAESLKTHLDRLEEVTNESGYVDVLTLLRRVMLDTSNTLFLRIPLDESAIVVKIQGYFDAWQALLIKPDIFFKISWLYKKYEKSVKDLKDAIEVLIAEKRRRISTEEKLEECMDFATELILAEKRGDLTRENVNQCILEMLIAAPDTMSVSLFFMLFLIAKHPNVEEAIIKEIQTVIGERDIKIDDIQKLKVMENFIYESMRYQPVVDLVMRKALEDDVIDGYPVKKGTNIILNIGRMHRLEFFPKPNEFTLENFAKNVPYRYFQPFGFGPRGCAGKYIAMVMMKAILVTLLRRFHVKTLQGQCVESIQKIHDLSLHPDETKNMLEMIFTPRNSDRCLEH
Chain of Estrogen receptor (Homo sapiens) (P03372 whole entry, looked up): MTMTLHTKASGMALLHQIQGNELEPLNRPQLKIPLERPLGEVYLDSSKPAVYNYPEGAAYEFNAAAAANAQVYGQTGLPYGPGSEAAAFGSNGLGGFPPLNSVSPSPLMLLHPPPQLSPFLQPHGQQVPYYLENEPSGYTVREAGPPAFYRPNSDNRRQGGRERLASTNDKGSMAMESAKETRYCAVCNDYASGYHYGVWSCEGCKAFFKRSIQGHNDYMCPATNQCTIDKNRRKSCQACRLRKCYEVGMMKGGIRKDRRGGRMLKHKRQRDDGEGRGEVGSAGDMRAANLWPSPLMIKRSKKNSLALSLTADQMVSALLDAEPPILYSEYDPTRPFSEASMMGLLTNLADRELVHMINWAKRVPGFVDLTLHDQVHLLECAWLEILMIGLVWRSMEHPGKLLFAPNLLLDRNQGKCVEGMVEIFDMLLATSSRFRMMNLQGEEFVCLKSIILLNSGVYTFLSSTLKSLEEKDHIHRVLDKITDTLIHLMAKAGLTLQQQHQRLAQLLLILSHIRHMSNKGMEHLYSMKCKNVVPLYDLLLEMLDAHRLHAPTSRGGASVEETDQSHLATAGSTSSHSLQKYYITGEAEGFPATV

As for `CNC(=O)NC`, the Potency result in [1], in assay [2], in [3], in assay [4], in assay [9] and in [10] was “inactive” each time. Also, the Potency entry in [11], in assay [12], in assay [13], in assay [14] and in assay [15] was “inactive” each time. Besides, the molecule was classed as inactive in [5], in assay [6], in [7], in assay [8], in [16] and in assay [17]. Moreover, the result with Aromatase (Homo sapiens) was inactive.

For the molecule `C=C[C@@H](C)CCC=C(C)C`, the Potency entry in [1], in assay [2], in [3], in [9], in assay [11] and in assay [13] was “inactive” throughout. The result (in [18]; in assay [7]; in assay [17]; in the assay with Aromatase (Homo sapiens)) was inactive.

As for `Oc1ccccc1Cc1ccccc1O`, the Potency result in assay [1], in assay [2], in assay [19], in assay [9], in [11] and in [15] was “inactive” throughout. The call (in [18]; in assay [7]; in [16]; in assay [17]; in the assay with Aromatase (Homo sapiens)) was inactive.

On to `CC(=O)OC(C)(C)Cc1ccccc1`, for which the Potency entry in assay [1], in assay [2], in assay [19], in [9], in assay [10] and in assay [11] was “inactive” throughout. In addition, the Potency entry in assay [13] was “inactive”. The molecule was called inactive in assay [7] and in assay [17].

Regarding `BrC/C=C/CBr`, the Potency entry in assay [1], in assay [2], in [3], in assay [9], in [10] and in assay [11] was “inactive” throughout. Also, the Potency result in [13] is “inactive”. Moreover, the call (in assay [18]; in [7]; in assay [17]; in the assay with Aromatase (Homo sapiens)) was inactive.

As to `NC(=O)NC(=O)Cc1ccccc1`, the Potency result in [1], in assay [2], in assay [3], in [9], in [10] and in assay [11] was “inactive” each time. Further, the Potency result in assay [12], in [13] and in assay [14] was “inactive” throughout. Moreover, the molecule was called inactive (in assay [7]; in assay [16]; in assay [17]; with Aromatase (Homo sapiens)). Further, in assay [15], the Potency was 33.5 µM (active).

For `CO[Si](CCCS)(OC)OC`, the Potency result in assay [1], in assay [2], in assay [19], in assay [3], in [11] and in assay [12] was “inactive” each time. The Potency result in assay [13], in assay [14] and in [15] was “inactive” throughout. Besides, the molecule was classed as inactive (in assay [7]; in [16]; in assay [17]; with Aromatase (Homo sapiens)).

Consider `CCC(O)C(C)(C)C` (stereo not given), for which the Potency entry in assay [1], in [2], in assay [3], in [10], in [11] and in [12] was “inactive” each time. Moreover, the Potency entry in assay [13] and in assay [14] was “inactive” in each case. Further, the result (in [18]; in assay [7]; in [16]; in assay [17]; with Aromatase (Homo sapiens)) was inactive.

As to `CC1(N)CCC(C(C)(C)N)CC1` (stereo not given), the Potency entry in [1], in assay [2], in assay [19], in [3], in assay [10] and in [11] was “inactive” in each case. The Potency result in assay [13] was “inactive”. In addition, the result (in assay [7]; in [17]; in the assay with Aromatase (Homo sapiens)) was inactive.

`C[C@H](CCC(=O)NCC(=O)O)[C@H]1CC[C@H]2[C@@H]3[C@H](O)C[C@@H]4C[C@H](O)CC[C@]4(C)[C@H]3C[C@H](O)[C@]12C`: the Potency result in assay [1], in assay [2], in [3], in assay [10] and in assay [13] was “inactive” in each case. Besides, the outcome (in assay [18]; in assay [7]; in assay [17]; with Aromatase (Homo sapiens)) was inactive. Besides, in assay [11], the Potency is 74.8 µM (active).

As to `NS(=O)(=O)c1cc2c(cc1Cl)NC(CC1CCCC1)NS2(=O)=O` (stereo not given), the Potency result in assay [1], in [2], in assay [3], in assay [9], in assay [10] and in assay [11] was “inactive” in each case. Also, in [13], the Potency result was “inactive”. Also, the outcome (in assay [18]; in [7]; in [17]; with Aromatase (Homo sapiens)) was inactive.
